Bioassay records deposited in PubChem BioAssay by National Center for Advancing Translational Sciences (NCATS).
In the library only some 7.6% were active in any assay of this set; here they are far more common.
MCF10A rerep = A quantitative high throughput screen for small molecules that induce DNA re-replication in MCF 10a normal breast cells | MCF 10A DNA re-replication, Hoechst nuclear intensity, 48 h | Potency, µM (series often up to 46.1 µM), inactives show at the top dose activity, positive = re-replication, most hits filed as activators | 350,000 tested, 2.9% active; further: potency means the concentration at half of the fitted maximal effect; % of control where 0% means no effect; nearly all actives have a fitted effect of over 50% in size
KB-3-1 tox = qHTS assay for MDR1-selective chemotherapeutics: Primary screen using the parental adenocarcinoma cell KB-3-1. KB-3-1 viability, CellTiter-Glo ATP luminescence, 72 h. Potency, µM (top dose mostly 46.1 µM), actives largely listed as cytotoxic. 400,000 tested, 1.4% active. AID 1347075, 2019; further: potency means the concentration at half of the fitted maximal effect; on the % scale 0 is the no-effect control and ±100 the full control effect; nearly all actives have a fitted effect of over 60% in size
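Cytotoxicity measured as CellTiter-Glo luminescence after 72 h at 37 C. Compound titrations were pinned onto drug-naive KB-3-1 parental adenocarcinoma cells grown in DMEM with 10% FBS, and normalized data fitted to concentration-response curves.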
KCNH2 WT inh = qHTS for Inhibitors of KCHN2 3.1: Wildtype qHTS. activity change, % at 1.84 µM. U2OS, BacMam KCNH2, thallium flux FluxOr; stronger effect = lower value. 340,000 tested, 0.37% active. Voltage-gated inwardly rectifying potassium channel KCNH2 (Homo sapiens), Q12809;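 active means maximum activity change below -70%; inconclusive means maximum activity change between -70% and -50%; inactive means maximum activity change above -50%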; further: on the % scale 0 is the no-effect control and ±100 the full control effect
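U2OS cells transduced with wild-type KCNH2 virus are loaded with FluxOr dye for 45 min, and thallium flux is measured in kinetic reads before and after stimulation buffer. Rate constants are normalized to DMSO controls.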
SW480 rereplic = A quantitative high throughput screen for small molecules that induce DNA re-replication in SW480 colon adenocarcinoma cells. Potency, µM (highest dose often 46.1 µM), inactives show at the highest dose re-replication activation, most hits filed as activators. 340,000 tested, 1.8% active. SW480 DNA re-replication, Hoechst DNA content imaging, 48 h; further: potency means the concentration at half of the fitted maximal effect; % of control where 0% means no effect; nearly all actives have a fitted effect of over 55% in size
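250 cells/well; 23 nL cpd via pin tool; 48 hr, 37 C, 5% CO2; Hoechst 40 min; imager read of total nuclear intensity, ex 405/em 500-530 nm.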
KCNH2 3.1 block = qHTS for Inhibitors of KCHN2 3.1: Mutant qHTS. U2OS KCNH2 3.1, thallium flux FluxOr; stronger effect = lower value. activity change, % (tested at about 1.8 µM). 340,000 tested, 0.95% active. Potassium voltage-gated channel subfamily H member 2, brain isoform KCNH2 3.1 (human);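 active means maximum activity change below -70%; inconclusive means maximum activity change from -70% to -50%; inactive means maximum activity change above -50%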;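 further: thallium influx rate constant from kinetic fluorescence after stimulation buffer; on the % scale 0 is the no-effect control and ±100 the full control effect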
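Normalized rate constant (relative to positive and negative DMSO controls) derived from a 2 min kinetic fluorescence read after stimulation; U2OS cells expressing the 3.1 isoform via virus at 1.77 x 10^8 /mL.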
KB-V1 MDR tox = qHTS assay for MDR1-selective chemotherapeutics: Primary screen using the drug-selected MDR subline cells KB-V1; KB-V1 MDR cells viability, CellTiter-Glo, 72 h; Potency, µM (top dose mostly 46.1 µM), actives largely listed as cytotoxic; 400,000 tested, 3.4% active; further: potency means the concentration at half of the fitted maximal effect; on the % scale 0 is the no-effect control and ±100 the full control effect; nearly all actives have a fitted effect of over 60% in size
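qHTS viability screen in drug-selected KB-V1 MDR cells: 72 h compound treatment at 37 degrees C, ATP luminescence end point.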
Starred values were filed as active, the others as inactive; i = inactive; ? = inconclusive; . = not tested or not shown; [ ] = dose if it differs, or a comment. Unless noted, the call rests on the fitted dose curve; in most records, active means well fitted curve in the direction sought with a large enough effect; inconclusive means small, poorly fitted or top-dose-only effect, or another doubt; inactive means no such curve, though single readings can be large; an effect the other way counts as inactive or inconclusive.

SMILES	MCF10A rerep	KB-3-1 tox	KCNH2 WT inh	SW480 rereplic	KCNH2 3.1 block	KB-V1 MDR tox
Cc1ccc(OCC(=O)N/N=C\c2c(C)n(C)c3ccccc23)c([N+](=O)[O-])c1	?	?	3	15µM*	-10	?
COc1cc(NC(=O)c2cc(-c3cccc(O)c3)on2)cc(OC)c1OC	13%	12µM*	-9	-3%	12	i
N#C/C(=C\c1ccc([N+](=O)[O-])o1)c1nc2ccccc2[nH]1	3.7µM*	13µM*	-17	?	-14	i
O=C(O)COc1ccc(/C=C2\SC(=Nc3ccccc3)N(c3ccccc3)C2=O)cc1	16%	i	0	2%	-3	i
COc1ccc(COc2ccsc2C(=O)Nc2ccc(Cl)c(Cl)c2)cc1	18µM*	i	-1	12%	-21	i
Cc1cc(C)c(S(=O)(=O)NCC(c2ccco2)N2CCc3ccccc3C2)c(C)c1 (configuration not stated)	?	i	16	11%	-2	?
Cn1cc(S(=O)(=O)N2CCCCCC2)cc1C(=O)NCc1ccc(Cl)cc1	.	i	.	.	.	?
COc1ccc2nc(NC(=O)c3ccoc3C)sc2c1	?	i	63	13%	14	7.3µM*
O=C(OCC1OC(n2ncc(=O)[nH]c2=O)C(OC(=O)c2ccccc2)C1OC(=O)c1ccccc1)c1ccccc1 (configuration not stated)	?	i	-3	?	-2	i
Cc1ccc(S(=O)(=O)N(C)c2ccc(C(=O)NCC(c3ccco3)N(C)C)cc2)cc1 (configuration not stated)	9.2µM*	i	11	-1%	4	i
Cc1cc(C)nc(N2CCCC(C(=O)NC3CC3)C2)n1 (configuration not stated)	1%	i	-11	-9%	1	i
CCCN(Cc1cc2cc(C)ccc2[nH]c1=O)C(=O)c1cccc([N+](=O)[O-])c1	22%	i	-11	2.3µM*	-9	?
O=C(Nc1c(C(=O)N2CCN(c3ccccn3)CC2)oc2ccccc12)c1ccc([N+](=O)[O-])cc1	2%	i	?	-4%	-105*	i
COc1ccc([C@H]2CC(=O)C=C(c3ccc(OC)cc3OC)C2)cc1	?	0.82µM*	-3	13µM*	15	1.5µM*
Cc1nn(Cc2ccc(C(=O)NN)o2)c(C)c1Cl	?	i	-5	?	-1	i
CCOC(=O)n1cc(-c2cnc(CNC(=O)C(C)(c3ccccc3)c3ccccc3)o2)c2ccccc21	?	i	-40	-63%	-73*	i
CC(C)COC(=O)c1ccc(N)cc1	6%	.	.	-3%	.	.
Nc1nonc1-c1nc2ccccc2n1CC(=O)N/N=C\c1ccc(-c2ccc(Cl)cc2)o1	8.9µM*	?	6	?	5	?
Cc1ccc(-c2cnc(C3CC3)o2)cc1S(=O)(=O)Nc1ccccc1	?	7.3µM*	-1	-5%	-4	?
COc1cc2c(Nc3ccc(Br)cc3F)ncnc2cc1OCC1CCN(C)CC1	27µM*	.	.	?	.	.
COc1ccc(S(=O)(=O)N2CCCOC2CNC(=O)C(=O)NCCc2ccco2)cc1C (configuration not stated)	?	6.5µM*	8	18µM*	16	i
COc1ccc(N=c2nc(-c3ccccc3)n(-c3ccc(C)cc3)s2)cc1	.	?	.	.	.	i
CC(Sc1n[nH]c(=O)n1Cc1ccccc1)C(=O)NCC1CCCO1 (configuration not stated)	0%	i	0	-1%	4	i
Cc1ccc(NCc2nnc(SCc3ccc(C#N)cc3)n2Cc2ccco2)c(C)c1	5%	i	-97*	2%	?	i
COc1ccc(C(=O)NCCN2CCC(n3c(=O)[nH]c4ccccc43)CC2)cc1F	.	?	.	.	.	i
SMILES	MCF10A rerep	KB-3-1 tox	KCNH2 WT inh	SW480 rereplic	KCNH2 3.1 block	KB-V1 MDR tox
O=C(/C=C/c1cccnc1)/C=C/c1cccnc1	?	2.6µM*	-8	?	1	i
Cc1cccc(Oc2cc([N+](=O)[O-])cc3c2C(=O)Nc2ccccc2O3)c1	?	?	-4	4%	-34	2.6µM*
Nc1c(Cl)ncnc1N/N=C/c1ccccn1	?	8.2µM*	0	?	-13	i
COc1cc(OC)cc(C(=O)N=c2sc3ccccc3n2C)c1	?	i	12	-37%	-3	i
CCc1ccc(NC(=O)CS(=O)CC(=O)Nc2ccc(-n3cnnn3)c(C)c2)cc1 (configuration not stated)	-13%	i	-6	-3%	5	i
COCCN1C=C(C(=O)OC)C(c2ccc(OC)c(OC)c2)C(C(=O)OC)=C1	-4%	i	-2	1%	-5	i
CC1COc2ccccc2N1S(=O)(=O)c1ccc(Cl)cc1 (configuration not stated)	21µM*	i	2	?	-5	i
COc1cccc(C(=O)Nc2ccccc2-c2ccccc2)c1	-3%	i	-4	-2%	14	i
COC(=O)c1c(-c2ccc3ccccc3c2)csc1NC(=O)Cc1ccc(OC)c(OC)c1	?	?	7	?	0	15µM*
CCOc1ccc(CNC(=O)CSc2nnc(C)c3c(C)n(-c4ccc(Cl)cc4)nc23)cc1	.	i	.	.	.	i
Cc1nc(N)sc1C(=O)N/N=C/c1ccc([N+](=O)[O-])cc1	17%	i	11	-92%	11	i
CC(C)(C)C(=O)NC(NC(=O)C(C)(C)C)c1ccc([N+](=O)[O-])cc1	2%	i	-8	0%	4	?
Nc1nc(Cl)nc2c1ncn2C1CC(O)C(CO)O1 (configuration not stated)	?	8.2µM*	-11	?	-1	?
Cc1cc(NC(=O)c2ccc(C)s2)n(-c2nc3ccccc3[nH]2)n1	5%	i	-3	1%	-19	i
CC(C)Oc1ccc(CN2CCC2(C)C(=O)Nc2ccc3c(c2)OCO3)cc1 (configuration not stated)	.	?	.	.	.	18µM*
Cc1cc(C)c2c(CN3CCN(Cc4ccc5c(c4)OCO5)CC3)cc(=O)oc2c1C	?	i	24	1%	-92*	i
